# Measurements as given in PubChem BioAssay (NCI).
# Compounds without any hit were thinned out: in the full panel of roughly 79,000, 15% have a hit. Unmarked numbers belong to inactive results. Active and inactive are the calls of the source. Rule as the data show it: active = growth inhibition above about 70%; inactive = the rest.
# Experiments:
# [1] = NCI Yeast Anticancer Drug Screen. Data for the rad50 strain (AID 155);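 also: 0% = growth of vehicle-only cultures of the same strain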; conditions: S. cerevisiae rad50 strain growth inhibition, hits give high values
# In short: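 Genetically altered yeast (DNA repair pathway); compound treatment; growth inhibition vs vehicle ctrl.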
# [2] = NCI Yeast Anticancer Drug Screen. Data for the mec2-1 strain (AID 157); conditions: S. cerevisiae mec2-1 strain, hits give high values
# In short: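 Readout is yeast growth inhibition, normalised to vehicle-treated controls, in the mec2-1 strain exposed to compound.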
# [3] = NCI Yeast Anticancer Drug Screen. Data for the sgs1 mgt1 strain (AID 161);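 also: 0% = growth of cultures given vehicle only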; conditions: S. cerevisiae sgs1 mgt1 strain, hits give high values
# In short: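 Yeast cells carrying a defined DNA-repair defect were exposed to test compounds. Growth inhibition was measured relative to vehicle-treated controls.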
# [4] = NCI Yeast Anticancer Drug Screen. Data for the cln2 rad14 strain (AID 165);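 also: 0% = growth equal to vehicle treated cultures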; conditions: S. cerevisiae cln2 rad14 strain, hits give high values
# In short: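 Relative to vehicle controls, growth inhibition of compound-treated cln2 rad14 yeast was recorded.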
# [5] = NCI Yeast Anticancer Drug Screen. Data for the bub3 strain (AID 167); conditions: S. cerevisiae bub3 mutant strain, hits give high values
# In short: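 Yeast carrying a defined mutation is treated with each compound, and growth is compared with that of vehicle-exposed cells to give inhibition.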
# [6] = NCI Yeast Anticancer Drug Screen. Data for the mlh1 rad18 strain (AID 175); conditions: S. cerevisiae mlh1 rad18 strain growth inhibition, hits give high values
# In short: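 Test agents were incubated with a yeast strain of defined genotype (DNA damage repair defect). Inhibition of growth was derived by comparison with vehicle-exposed cultures.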
# [7] = at 5.0 µM (retest, dose inferred, filed as 0.5)
# [8] = at 50.0 µM (retest, dose inferred, filed as 5.0)
SMILES,"growth inhibition [1, 7]","growth inhibition [1, 8]",growth inhibition ([1]; at 50.0 µM),"growth inhibition [2, 7]","growth inhibition [2, 8]",growth inhibition ([2]; at 50.0 µM),"growth inhibition [3, 7]","growth inhibition [3, 8]",growth inhibition ([3]; at 50.0 µM),"growth inhibition [4, 7] [%]","growth inhibition [4, 8]",growth inhibition ([4]; at 50.0 µM),"growth inhibition [5, 7]","growth inhibition [5, 8]",growth inhibition ([5]; at 50.0 µM),"growth inhibition [6, 7]","growth inhibition [6, 8]",growth inhibition ([6]; at 50.0 µM)
Cc1c(C)c(C)c(C(=O)c2ccccc2C(=O)NCCSC(C)(C)C)c(C)c1C,42%,49%,82.6% (active),45%,60%,67.6%,-15%,-31%,83.3% (active),53,41%,76.6% (active),44%,33%,82.4% (active),47%,55%,84.3% (active)
Cc1n(CC(C)C)c2c([n+]1CC(=O)c1ccc([N+](=O)[O-])cc1)C(=O)c1ccccc1C2=O,56%,92% (active),88.2% (active),25%,98% (active),90.7% (active),44%,98% (active),91.3% (active),66,98% (active),89.8% (active),84% (active),98% (active),89.9% (active),47%,96% (active),90.2% (active)
O=[N+]([O-])c1ccc(SC(=S)N2CCCCC2)c([N+](=O)[O-])c1,21%,98% (active),98.4% (active),16%,98% (active),99% (active),15%,99% (active),99.2% (active),0,92% (active),98.4% (active),10%,98% (active),98.8% (active),21%,98% (active),98.9% (active)
CCc1c(C(=O)OC)c(C(=O)OC)c(-c2ccccc2)n1CCn1c(CC)c(C(=O)OC)c(C(=O)OC)c1-c1ccccc1,-2%,82% (active),50.1%,-2%,64%,38.2%,-2%,74% (active),28.6%,1,52%,25.5%,1%,83% (active),98.5% (active),2%,54%,40.4%
COc1ccccc1C(c1cc2c(cc1O)OCO2)N1CCOCC1 (configuration not stated),-15%,97% (active),99% (active),-20%,98% (active),98.6% (active),-8%,98% (active),85.3% (active),-12,51%,77.4% (active),15%,99% (active),31.9%,6%,98% (active),42.4%
CCC(=O)C(CC)(c1ccc(OC(C)=O)cc1)c1ccc(OC(C)=O)cc1,13%,82% (active),-20.3%,24%,73% (active),-1.2%,9%,75% (active),53.1%,9,33%,14.7%,9%,59%,35.1%,21%,93% (active),-1.85%
O=C(Nc1ccc(F)c(Cl)c1)Oc1ccc(Br)cc1Br,10%,52%,38.1%,5%,50%,56.8%,-2%,66%,65.8%,-5,6%,11.3%,-2%,11%,15.5%,-3%,80% (active),89.5% (active)
C/C(=N/NC(N)=S)C(CN1CCOCC1)C(C1=C(O)c2ccccc2OC1)c1ccccc1 (configuration not stated),26%,26%,75% (active),28%,28%,71.8% (active),24%,24%,80.9% (active),6,6%,75.4% (active),24%,24%,71% (active),26%,26%,77.7% (active)
O=[N+]([O-])c1cc(Cc2cc([N+](=O)[O-])c3cccnc3c2O)c(O)c2ncccc12,96% (active),98% (active),98.3% (active),89% (active),98% (active),97.2% (active),85% (active),98% (active),98.4% (active),65,97% (active),93.5% (active),73% (active),98% (active),97.4% (active),90% (active),97% (active),97.8% (active)
